# Bioassay records (PubChem BioAssay)
# An excerpt weighted towards active compounds, which were near 0.65% of everything screened.
# TcdB GH inh: blocks C. difficile toxin B glycohydrolase activity; P18177; TcdB glycohydrolase enzymatic assay, plate reader; inhibition, % at 9.99 µM; actives 0.24% (n = 350,000); AID 652162; in the data active means inhibition above about 10%
# PrP 5UTR inh: inhibition of PrP 5' UTR reporter expression; cell-based PrP 5' UTR mRNA reporter, plate reader; inhibition, % (test concentration not listed); actives 0.35% (n = 340,000); AID 488862; in the data active means inhibition above about 52%; further: 0 = median of the neutral control wells
# UGM FP inh: blocks M. tuberculosis UGM enzyme. P9WIQ1. purified UGM, fluorescence polarization probe displacement. inhibition, % at 10 µM. actives 0.06% (n = 320,000). AID 504406; in the data active means inhibition above about 10%, passing the limit was not always enough; inconclusive means no clear call, values can overlap the other calls
# Target sequence (P9WIQ1 whole entry, looked up): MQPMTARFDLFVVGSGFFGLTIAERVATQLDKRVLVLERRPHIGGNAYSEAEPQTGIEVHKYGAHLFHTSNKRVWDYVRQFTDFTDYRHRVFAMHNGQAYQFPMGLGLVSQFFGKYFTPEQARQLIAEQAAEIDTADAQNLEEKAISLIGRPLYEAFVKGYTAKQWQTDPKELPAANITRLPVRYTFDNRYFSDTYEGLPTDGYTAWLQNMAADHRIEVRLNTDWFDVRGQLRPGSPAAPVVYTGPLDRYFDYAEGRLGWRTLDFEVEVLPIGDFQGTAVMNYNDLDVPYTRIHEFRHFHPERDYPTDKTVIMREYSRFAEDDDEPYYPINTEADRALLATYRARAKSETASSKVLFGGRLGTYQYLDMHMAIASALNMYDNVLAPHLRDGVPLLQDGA
# Y pestis TopoI: inhibitors of Yersinia pestis topoisomerase I; Y. pestis Topo-I cleavage product accumulation, plate reader; activity, % at 10 µM; actives 0.064% (n = 360,000); AID 504884; in the data active means activity above about 50%, passing the limit was not always enough; inconclusive means no clear call, values can overlap the other calls
# Vc quorum ag: induces V. cholerae light production without autoinducers | V. cholerae BH1578 lux reporter, luminescence, 6 h | activation, % at 18.7 µM | actives 0.16% (n = 350,000) | AID 588436; in the data active means activation mostly above about 9.7%, no sharp cut-off; inconclusive means no clear call, values can overlap the other calls; inactive means mostly below about 3.7%
# PrP 5UTR single: prion 5' UTR mRNA inhibition, cherry-pick retest | inhibition, % at 2.5 µM | cell-based prion protein 5' UTR reporter, plate reader | shares compounds with PrP 5UTR inh | actives 48% (n = 1,100) | AID 504592; in the data active means inhibition above about 54%; inconclusive means no clear call, values can overlap the other calls
# * hit, by the source's call; i = inactive; u = inconclusive; x = not tested or not shown.
SMILES,TcdB GH inh,PrP 5UTR inh,UGM FP inh,Y pestis TopoI,Vc quorum ag,PrP 5UTR single
CCOC(=O)C1(CCc2ccccc2)CCN(C(=O)CCn2cncn2)CC1,1.5,80.5*,-3.3,10.9,-0.6,-47.5
N=C(N)SCCc1cnc[nH]1,0.9,-10.4,-0.9,-4.0,i,x
COC(=O)c1cc(C(=O)N2CCN(c3cccc(Cl)c3)CC2)cc([N+](=O)[O-])c1,0.8,62.3*,3.7,9.7,-0.1,86.7*
C=CC[n+]1c(-c2ccc(C)cc2)csc1Nc1ccc(NC(C)=O)cc1,0.1,71.1*,x,29.3,-0.2,59.1*
OCC1OC(n2ccc3c(NO)ncnc32)C(O)C1O (stereo not given),1.3,88.9*,x,-2.3,i,84.7*
CC(C)NC(=O)N[C@H]1C=C[C@@H](CC(=O)NCCN2CCCC2)O[C@@H]1CO,0.3,x,x,x,x,x
Cc1cccc(-n2ncc3c(N(C)C4CCCCC4)ncnc32)c1,0.9,77.9*,1.2,7.2,-0.3,69.4*
C=C(CCO)C1=CCN(S(=O)C(C)(C)C)[C@@H]1CCO (stereo not given in full),0.5,-16.9,x,1.0,-1.1,x
Cc1nc2ccccn2c1-c1csc(NCc2ccco2)n1,x,-9.6,2.7,11.3,i,x
Cn1cnc(S(=O)(=O)N[C@H]2CC[C@@H](CC(=O)NCC3CC3)O[C@@H]2CO)c1,-0.9,x,x,x,x,x
Cc1ccc(/C=C2\SC(=S)N(CCCC(=O)NNC(=O)c3ccccc3O)C2=O)cc1,0.9,52.8*,-0.6,0.5,-0.4,75.0*
CCCCn1c(-c2ccsc2)nc2c1c(=O)[nH]c(=O)n2CCC,x,-3.0,5.1,0.3,i,x
CCN1[C@@H]2c3ccc(-c4ccc(F)cc4)c(=O)n3C[C@H]1[C@H](CO)[C@H]2C(=O)Nc1nccs1,0.1,x,x,x,x,x
CCSc1nnc(NC(=O)c2ccco2)s1,x,-4.6,1.0,4.3,i,x
COc1ccc2nc(Cl)cc(Cl)c2c1,0.7,-12.8,-0.1,2.1,-0.2,x
CNC[C@H]1Oc2ccc(NC(=O)CCN3CCOCC3)cc2CC(=O)N([C@@H](C)CO)C[C@H]1C,0.0,x,x,x,x,x
COc1ccccc1C(=O)Nc1nc2ccccc2s1,0.4,91.7*,1.5,3.5,i,92.7*
COc1ccc2c3c(n(C)c2c1)[C@@H](CO)N(Cc1cccc(F)c1)CC31CN(C)C1,1.6,x,x,x,x,x
O=C(NC1CCCCC1)N1CCN(c2ccccc2)CC1,x,67.0*,3.6,-4.8,-0.6,-36.2
O=C(/C=C/c1cccs1)Nc1ccc(Br)cn1,x,60.9*,1.1,11.4,i,84.4*
CN(C)c1ccc2c(c1)C(=NO)c1ccccc1-2,x,67.6*,x,-19.6,i,-73.3
NC(CSC(c1ccccc1)(c1ccccc1)c1ccccc1)C(=O)O (stereo not given),-1.5,-37.7,x,2.5,1.0,x
Cn1c(C(=O)O)cnc1Sc1ncc(C(F)(F)F)cc1Cl,6.6,-14.5,-3.6,3.0,1.6,x
CC(=NNC(=S)N(Cc1ccccn1)Cc1ccccn1)c1cnccn1,-2.3,79.9*,x,7.9,0.0,58.0*
CCCNC(=O)N(C)C[C@@H]1Oc2ncc(C#CC3CC3)cc2C(=O)N([C@H](C)CO)C[C@@H]1C,-0.7,x,x,x,x,x
SMILES,TcdB GH inh,PrP 5UTR inh,UGM FP inh,Y pestis TopoI,Vc quorum ag,PrP 5UTR single
O=C(OCC#CCSc1nnc(-c2cccc3ccccc23)o1)c1ccc(Br)cc1,1.7,-16.5,4.2,13.1,-0.7,x
Nc1ccc2c(c1)C(=O)c1ccc(Cl)cc1-2,1.0,-5.3,x,-25.1,-0.3,x
Cc1ccc(/C=C/C(=O)NCc2ccc(S(N)(=O)=O)cc2)o1,0.0,0.3,x,7.6,-0.3,x
CN(C)S(=O)(=O)c1ccc(C(=O)NCC2CC2(Cl)Cl)cc1 (stereo not given),2.3,63.4*,1.7,0.3,-0.4,17.1
COc1cccc2c1C(=O)c1c(O)c3c(c(O)c1C2=O)CC(O)(C(=O)CO)CC3OC1CC(N(C)C)C(O)C(C)O1 (stereo not given),-22.4,85.6*,x,-33.6,i,95.1*
Cc1cccc2nc(COc3ccc(-c4ccccc4)cc3)cn12,x,x,2.4,x,x,x
NC(=O)c1cc2c3ccccc3ccn2c1-c1ccccc1,-4.8,71.5*,5.6,1.8,i,90.3*
COc1ccc(-c2ccc(=O)n(Cc3cc(=O)n4ccccc4n3)n2)cc1,x,66.2*,-1.3,7.2,-0.2,9.0
Nc1ccc2c(c1)-c1ccc(F)cc1C2=O,3.1,81.0*,x,-7.6,i,-1.9
CCN(CC)C(=S)Nc1ccc(OC)cc1,x,55.5*,-0.2,3.5,-0.3,-14.8
COc1cc2c3c(c1)C(C)=CC(C)(C)N3C(=O)C2=O,1.0,79.5*,1.9,-8.9,i,-2.1
CC1(C(=O)O)CC12c1ccccc1-c1ccccc12 (stereo not given),1.2,62.1*,x,2.6,i,-21.5
Cc1ccccc1N=Nc1c(N)n[nH]c1N,3.9,54.7*,2.5,-1.6,-0.6,-26.4
NNC(=S)NC1CCCCC1,0.0,79.9*,-0.3,-3.6,i,-18.1
CN(C)C(=O)c1ccc(-c2ccc(C3[C@@H]4CN(C(=O)C5CCCC5)C[C@H]3N4)cc2)cc1 (stereo not given in full),0.5,x,x,x,x,x
CCOC(=O)CC/C(C)=N\N=C1\SC(CC(=O)O)C(=O)N1c1ccccc1 (stereo not given),1.0,84.9*,-1.4,0.4,i,-18.3
Cc1ccc(Sc2cnc3ccccc3n2)cc1,x,87.7*,1.3,-2.0,x,-83.3
COC(=O)c1ccc(CCc2cc(O)ccc2O)cc1,x,-33.3,x,-7.9,5.6,x
C=CCn1c(O)c(C=Nc2ccc(OC)cc2C)c(=O)[nH]c1=O,x,55.2*,4.1,4.5,i,0.4
CN1CCN(CC(=O)Nc2cccc(S(=O)(=O)N(C)c3ccccc3)c2)CC1,0.6,91.0*,-1.2,1.4,1.2,-0.4
Cn1nnnc1SCC(=O)c1ccc2c(c1)OCCO2,0.4,-42.5,-0.7,2.3,1.9,x
Cn1c(=O)c2c([nH]c(=S)n2CCCc2ccccc2)n(C)c1=O,9.1,-35.1,0.0,6.4,i,x
COc1cc(OC)c2c(-c3cccc(-c4ccc(C(C)=O)cc4)c3)cc(=O)oc2c1,x,64.2*,x,1.0,-1.9,92.7*
Cc1cc(-c2ccc(Cl)cc2Cl)c(C#N)c(=O)[nH]1,0.4,29.3,-0.5,2.2,i,x
CN(C)CCNCCCNc1c2ccccc2nc2cccc([N+](=O)[O-])c12,1.1,95.1*,x,-16.6,-5.6,97.5*
C=C1C(=O)OC2CC(C)C3C=CC(=O)C3(C)C(O)C12 (stereo not given),x,25.9,x,-7.7,i,x
O=C(Nc1ccc(NC(=O)c2ccco2)cc1)c1ccco1,0.4,-23.2,0.7,-2.5,i,x
